Records with an inconclusive call do not appear. Values without a mark were called inactive. The source made the active and inactive calls. The call rests on the fitted dose curve; in most records, active means well fitted cell-killing curve with a large enough effect; inconclusive means small, poorly fitted or top-dose-only effect; inactive means flat fitted curve, though single readings scatter.
experiment: Cell Viability - LYMP2-008 (AID 980); settings: LYMP2-008 lymphoblastoid cell viability, qHTS; series mostly up to 92.2 µM; activity change, negative = cytotoxicity: at the top concentration;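 further: cells exposed to compound for 24 h at 37 °C; nearly all actives have a fitted effect of over 60% in size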
In short: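 Measured: ATP-dependent luminescence, proportional to viable cell number, in human lymphoblastoid cells treated 24 hr with compound in complete culture medium. Values are AC50s from Hill-equation modelling of qHTS titrations.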
On the % scale 0 is the no-effect control and ±100 the full control effect.

Row | Compound | activity change, negative = cytotoxicity | Potency
1 | Brc1ccccc1 | -7.48% | –
2 | CCOP(=S)(OCC)SCSC(C)(C)C | -0.0379% | –
3 | C=C(C)C#N | -8.9% | –
4 | CCSC(=O)Cl | -1.4% | –
5 | Cc1cccc([N+](=O)[O-])c1 | -9.04% | –
6 | Nc1c(Cl)c(Cl)nc(C(=O)O)c1Cl | -8.31% | –
7 | CC(C)(C)OOC(C)(C)C | 4.46% | –
8 | C=C(C)C(=O)OCC1CO1 (stereo not given) | -8.31% | –
9 | Cc1ccc([N+](=O)[O-])cc1C | 2.63% | –
10 | O=[N+]([O-])c1ccc(Cl)c(Cl)c1 | 0.143% | –
11 | C=CC(=C)C | -2.01% | –
12 | Cc1ccc2ccccc2c1 | -8.54% | –
13 | Nc1ccccc1Cl | -2.73% | –
14 | Clc1ccc2ccccc2c1 | -14.1% | –
15 | [O-][Br+2]([O-])O | – | inactive
16 | Clc1nc(Cl)nc(Nc2ccccc2Cl)n1 | -5.11% | –
17 | OCC1CO1 (stereo not given) | -0.65% | –
18 | C=CCOC(=O)c1ccccc1N | -3.61% | –
19 | C=CC(N)=O | – | inactive
20 | CC(C)(c1ccccc1)c1ccc(O)cc1 | -3.25% | –

Row | Compound | activity change, negative = cytotoxicity | Potency
21 | CCN(CC)c1ccccc1 | 9.6% | –
22 | S=C=Nc1cccc2ccccc12 | -7.61% | –
23 | N#CCCCl | – | inactive
24 | O=NN(CCO)CCO | 0.319% | –
25 | Cc1ccccc1N | – | inactive
26 | C=CCOC(C)=O | -0.943% | –
27 | CCCC(=O)Cl | -5.07% | –
28 | NC(=S)Nc1ccccc1 | – | inactive
29 | O=C(Cl)/C=C/C(=O)Cl | 2.14% | –
30 | C=C(Cl)Cl | 2.57% | –
31 | ClCBr | -28.7% | –
32 | COc1ccc(C=O)cc1OC | 2.05% | –
33 | C=CC(=O)OCC | -9.42% | –
34 | c1nc[nH]n1 | -10% | –
35 | c1ccc2c(c1)CCCC2 | -3.66% | –
36 | CCCSC(=O)Cl | 0.89% | –
37 | Clc1cccc(C(Cl)(Cl)Cl)n1 | 6.63% | –
38 | O=NN(c1ccccc1)c1ccccc1 | -12.2% | –
39 | C1CCC2CCCCC2C1 (stereo not given) | 9.46% | –
40 | CC(O)CCl (stereo not given) | -9.36% | –

Reference: PubChem BioAssay (NCATS)
